# Test results reported in PubChem BioAssay (EPA / NIEHS).
# Activity calls are given as the source filed them. The calls were made as follows: active = hit-call score of the fitted dose curve at least 0.9, where 1 is the maximum; inactive = score below 0.9.
# Target: CCAAT/enhancer-binding protein beta (Homo sapiens) (UniProt P17676)
# Assay: ATG_C_EBP_CIS: Attagene CIS-FACTORIAL HepG2 Assay for human CCAAT/Enhancer Binding Protein (C/EBP) beta (AID 2282927)
# Settings: HepG2 Attagene cis-factorial transcription factor reporter; actives raise or lower the signal
# Method: ATG_CIS is a cell-based, multiplexed-readout assay that uses HepG2, a human liver cell line, with measurements taken at 24 hours after chemical dosing in a 24-well plate.ATG_C_EBP_CIS is one of 52 assay component(s) measured or calculated from the ATG_CIS assay. It is designed to make measurements of mRNA induction, a form of inducible reporter, as detected with fluorescence intensity signals by Reverse transcription polymerase chain reaction (RT-PCR) and Capillary electrophoresis technology.Data from the assay component ATG_C_EBP_CIS was analyzed into 1 assay endpoint. This assay endpoint, ATG_C_EBP_CIS, was analyzed with bidirectional fitting relative to DMSO as the negative control and baseline of activity. Using a type of inducible reporter, measures of mRNA for gain or loss-of-signal activity can be used to understand the reporter gene at the transcription factor-level as they relate to the gene CEBPB. Furthermore, this assay endpoint can be referred to as a primary readout, because this assay has produced multiple assay endpoints where this one serves a reporter gene function. To generalize the intended target to other relatable targets, this assay endpoint is annotated to the dna binding intended target family, where the subfamily is basic leucine zipper.
# Human liver HepG2 cells are transiently transfected with multiple reporter transcription units (MRTUs) in 6-well plates using FuGene 6 reagent (Roche; 3 ml FuGene/1 mg DNA). The MRTU constructs are regulated by a cis-regulating element (promoter). […] A major difference between the CIS and TRANS system is that in CIS activities of endogenous TFs are measured, whereas the TRANS assay evaluates changes in activities of exogenous, chimeric NR-Gal4 proteins. […] At the end of 24 hour incubation, total RNA was isolated using TriZol reagent (Invitrogen). The isolated RNA is then reverse-transcribed using oligo(dT) primer and Mo-MLV reverse transcriptase (Invitrogen) with DNAse I (Ambion) treatment for 30 min. The one-tenth of the produced cDNA was amplified by PCR using Taq DNA polymerase (Invitrogen) and two reporter sequence-specific primers. The PCR products were fluorescently labeled by primer extension with 6-arboxyfluorescein (6-FAM) 5'-labeled reporter sequence-specific primer (2 min at 95 C, 20 s at 68 C and 10 min at 72 C) and these products were digested with 5U of HpaI (New England Biolabs) for 2h at 37 C. The fragments were purified using Qiaquick PCR columns (Qiagen), analyzed on an ABI 3130xL genetic analyzer (Applied Biosystems) with peak positions identified by using a set of X-rhodamine (ROX)-labeled MapMarker1000 molecular weight standards (BioVentures). The raw capillary electrophoresis data was processed using Attagraph software (Attagene).
# Sequence of CCAAT/enhancer-binding protein beta (Homo sapiens) (P17676 whole entry, looked up): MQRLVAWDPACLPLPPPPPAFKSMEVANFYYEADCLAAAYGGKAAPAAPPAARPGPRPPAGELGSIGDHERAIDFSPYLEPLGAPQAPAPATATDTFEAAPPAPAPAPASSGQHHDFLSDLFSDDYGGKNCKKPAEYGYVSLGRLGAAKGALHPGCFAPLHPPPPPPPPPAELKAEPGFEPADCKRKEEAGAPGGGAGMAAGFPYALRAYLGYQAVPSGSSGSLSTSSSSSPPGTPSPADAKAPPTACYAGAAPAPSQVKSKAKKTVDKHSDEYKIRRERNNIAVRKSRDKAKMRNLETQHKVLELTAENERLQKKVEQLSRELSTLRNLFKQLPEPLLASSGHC
Compound,outcome,AC50
CC(C)=CCCC(C)O (stereo not given),inactive,–
O=C1c2ccccc2C(=O)c2c(Cl)cccc21,inactive,–
NC(=O)C(F)(F)C(F)(F)C(F)(F)C(F)F,inactive,–
CCc1ccc(C)nc1,inactive,–
CCCCOC(=O)[C@H](C)O,inactive,–
CC(O)C#CC(C)O (stereo not given),–,179 µM (active)
Oc1ccc2c(c1)CCC2,inactive,–
OCCCc1cccnc1,inactive,–
CSc1ccc(O)cc1C,inactive,–
F[Si-2](F)(F)(F)(F)F,inactive,–
O=C(c1ccccc1)c1ccc(Cl)cc1,inactive,–
O=c1[nH]cccc1O,inactive,–
C=CC(=O)OCC(F)(F)C(F)(F)C(F)(F)C(F)(F)C(F)(F)C(F)(F)C(F)(F)C(F)F,inactive,–
C=CC(=O)OCC(F)(F)C(F)(F)C(F)(F)COC(=O)C=C,inactive,–
O=C1c2c(O)ccc(Nc3ccc(CCO)cc3)c2C(=O)c2c([N+](=O)[O-])ccc(O)c21,inactive,–
O=C(F)C1(F)C(F)(F)C(F)(F)C(F)(F)C(F)(F)C1(F)F,inactive,–
CCCCC(CC)COC(=O)c1ccc(N(C)C)cc1 (stereo not given),inactive,–
CCCCCCCCn1sc(Cl)c(Cl)c1=O,inactive,–
C=CCOC(=O)CC(C)C,inactive,–
Cc1cnccn1,inactive,–

Compound,outcome,AC50
CCc1cc(Cc2cc(CC)c(N)c(CC)c2)cc(CC)c1N,inactive,–
CCCCCCCCCc1ccc(OCCO)cc1,–,4.25 µM (active)
CN(C)C(C)(C)CO,inactive,–
CO[Si](C)(CCC(F)(F)C(F)(F)C(F)(F)C(F)(F)C(F)(F)C(F)(F)F)OC,inactive,–
CC1CCCCC1,inactive,–
O=C(O)CCC(F)(F)C(F)(F)C(F)(F)F,inactive,–
O=C1OC(=O)c2ccc3c4c(ccc1c24)C(=O)OC3=O,inactive,–
Cc1ccc(O)cn1,inactive,–
CCCCCCCCCCCCCC[P+](CCCC)(CCCC)CCCC,inactive,–
C=C(C)CCCC,inactive,–
Cc1cc(O)c(C(C)(C)C)cc1C(C)(C)C,inactive,–
C=C(C)C(=O)OCC(F)(F)C(F)(F)C(F)(F)C(F)F,inactive,–
O=C(O)CCC(F)(F)C(F)(F)C(F)(F)C(F)(F)C(F)(F)C(F)(F)C(F)(F)F,inactive,–
CCCCCCCCCCCCC[N+](C)(C)Cc1ccccc1,inactive,–
O=C(c1ccccc1)c1ccc(O)cc1O,inactive,–
CCOC(=O)C1CC(=O)C(=C(O)C2CC2)C(=O)C1 (stereo not given),inactive,–
OCC(F)(F)C(F)(F)C(F)(F)C(F)(F)C(F)(F)C(F)(F)CO,inactive,–
CNS(=O)(=O)C(F)(F)C(F)(F)C(F)(F)C(F)(F)C(F)(F)C(F)(F)C(F)(F)C(F)(F)F,inactive,–
O=S(=O)(O)c1ccc(Cl)cc1,inactive,–
Cc1cc(C)c(O)c(C(C)(C)C)c1,inactive,–
